Assay results taken from PubChem BioAssay (NCI).
This is part of a sample that, as a whole, favours compounds with a hit. Of some 83,000 tested, about 20% had one in any assay.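 Negative percent growth values reflect cell death: -40 means 40% of the cells present at the start died, and -100 means all died.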 Values without a mark were called inactive. Active and inactive are the calls of the source. How the source made its calls: active means growth percent below 10; inactive means the rest.

Each compound was assayed on HL-60(TB) leukemia (assay: NCI-60 one-dose screen, 48 h (100 = growth as untreated, 0 = no growth, -100 = all killed)). Details: 10 µM unless noted.

SMILES	growth
O=C(Nc1nc2ccc(O)cc2s1)c1cccc(C(F)(F)F)c1	18.3%
COc1cc2c(cc1OC)C(Sc1ccc(C)cc1)c1c(nc(N)c(C#N)c1N)O2 (centres undefined)	-19% (active)
O=C(CSc1nnc(-c2ccc(Cl)cc2)n1-c1ccccc1)Nc1ccccc1Cl	91.8%
O=C(NCCNc1cc(-c2cn(-c3ccccc3)nc2-c2cccc(O)c2)ccn1)Nc1ccc(Cl)c(C(F)(F)F)c1	84.2%
NC(N)=NS(=O)(=O)c1ccc(N=NC2C(=O)NN(c3ccccc3)C2=O)cc1 (centres undefined)	107%
O=C(/C=C/c1cc(Cl)ccc1Cl)Nc1ncc(Cc2ccc(Cl)cc2)s1	-7.21% (active)
NS(=O)(=O)c1ccc(Nc2nc(N/N=C/c3ccc([N+](=O)[O-])cc3)nc(Nc3ccccc3)n2)cc1	35%
CC(=O)c1cc(C(=O)N2c3ccccc3Sc3ccccc32)n2c1ccc1ccccc12	14%
CCN(CC)c1ccc2c(c1)Oc1nc(N)c(C#N)c(N)c1C2Sc1ccc(F)cc1 (centres undefined)	-18.4% (active)
O=C(COc1ccc(/C=C2\C(=O)Nc3cc(Cl)ccc32)cc1)Nc1ccc(Cl)cc1	61%
O=C1Nc2ccc(Cl)cc2/C1=C/c1ccc(OCC(=O)c2ccc(Br)cc2)cc1	110%
COc1ccc(/C=N\NC(=O)c2cnn(CC(O)c3ccccc3)c2N)cc1OCc1ccc(Cl)cc1 (centres undefined)	99.7%
Cc1nc(/N=C(N)/N=C(\N)c2cccc(Br)c2)sc1C	12.4%
CC(=O)Nc1ccccc1-c1nc2ccccc2s1	99.5%
C=C(C)[C@@H]1CC[C@]2(C(=O)N3CCN(C)CC3)CC[C@]3(C)[C@H](CC[C@@H]4[C@@]5(C)CC[C@H](OP(=O)(OCC)OCC)C(C)(C)[C@@H]5CC[C@]43C)[C@@H]12	42.2%
O=C(/C=C1\C=CN(CCCCF)c2ccccc21)n1ccc2ccccc21	121%
COc1cc2cc(Oc3ccc(NC(=O)c4cc(C(F)(F)F)cc(C(F)(F)F)c4)cc3)c(C)nc2cc1OCCN1CCOCC1	89.4%

SMILES	growth
N#Cc1c(-c2ccc(Cl)cc2)nc(SCc2ccccc2)nc1N1CCNCC1	1.3% (active)
O=C(CCCCCCNC(=O)C(O)(O)C(F)(F)F)Nc1ccc(-c2ccccc2)cc1	13.1%
Cc1ccc(NC(=O)N[C@@H](Cc2cc(F)cc(F)c2)C(=O)NC2C(=O)N3CCC[C@H]3C(=O)N3CCCC[C@H]3C(=O)N[C@@H](C)C(=O)N3C[C@H](C)C[C@H]3C(=O)O[C@H]2C)c(F)c1 (some centres undefined)	13.4%
C(=C(\C1=NCCN1)n1cnc2ccccc21)/c1ccc2ccccc2c1	50.5%
COc1ccc(-c2cc(-c3cccc4ccccc34)n3c(n2)nc2ccccc23)cc1OC	-7.71% (active)
CN1CCN(c2ccc(C(=O)Nc3cccc(-c4cn(-c5ccc(S(N)(=O)=O)cc5)nn4)c3)cc2C(F)(F)F)CC1	77%
Cn1cc(C2=C(c3coc4cc(Br)ccc34)C(=O)NC2=O)c2ccccc21	44.5%
COc1ccc(C(C)=C(c2ccc(OCCN3CCCCCC3)cc2)c2ccc(OCCN3CCCCCC3)cc2)cc1	-46.9% (active)
N=c1c2cc(-c3ccccc3)oc2ncn1/N=C/c1ccc(Br)cc1	109%
Nc1cc(F)ccc1NC(=O)c1ccc(NC(=O)C/C=C/c2cccnc2)cc1	13.4%
COc1ccc2sc(NC(=O)CCCCCCNC(=O)C(O)(O)C(F)(F)F)nc2c1	11.8%
Cc1ccc2c(c1)C(=O)/C(=C/c1cccc(F)c1)S2	98.9%
COc1cccc(N2CCN(C3=C(Cl)C(=O)c4ncccc4C3=O)CC2)c1	9.82% (active)
CCO/C=N/C1=C(C#N)C(c2ccc(Cl)cc2)c2sc3c(C)cccc3c2O1 (centres undefined)	-12.7% (active)
Cc1ccc(-c2csc(N/N=C/c3nc4ccccc4n3C3CC3)n2)cc1	7.25% (active)
COc1cccc(N2CCN(c3ncnc4c3[nH]c3ccc(F)cc34)C[C@@H]2C)c1	-38.8% (active)
COCCC[C@H]1O[C@@](O)([C@H](C)[C@@H]2CC(OC)C(O)/C=C(C)/C=C(C)/C=C(\C)C(OC3O[C@@H](C)[C@H](O)C(O)[C@@H]3O)C(C)/C=C(C)/C=C(OC)/C=C(\C)C(=O)O2)C(OC)C(O)[C@]1(C)O[C@H]1C[C@@H](O)[C@H](O[C@H]2C[C@](C)(O)[C@H](O)C(C)O2)C(C)O1 (some centres undefined)	36%
